The text below walks through data of PubChem BioAssay (Tox21).

Calls of active or inactive are those of the source. Calls follow the shape of the dose curve; as a rule, active = well fitted curve in the direction sought with a large enough effect in the repeat runs; inconclusive = weak or mixed curves; inactive = flat fitted curve, though single readings scatter.

This assay can be described thus: qHTS assay to test for compound auto fluorescence at 590 nm (red) in HepG2 cells (AID 720674). The following applies: HepG2 autofluorescence, red 540/590 nm, 1 h; series mostly up to 91.3 µM. From the text:
U.S. Tox21 Program National Center for Advancing Translational Sciences [NCATS] NIH Chemical Genomics Center [NCGC] U.S. Environmental Protection Agency [EPA] National Institutes of Environmental Health Sciences [NIEHS] National Toxicology Program [NTP] U.S. Food and Drug Administration [FDA] Tox21 Assay Overview: Compound auto fluorescence often interferes with screening of the compound library against various biological targets and signaling pathways. Some of these compounds may have fluorophoric properties. Such properties may interfere with the assay outputs resulting in false positives and/or negatives. To decrease such complications and ensure the compound activities are relevant in terms of biological response, the Tox21 10K compound library was screened for auto fluorescence. From the fluorophores used as reporter signals in our screening assays, the auto fluorescence equivalencies of compounds against three fluorophores have been evaluated: Triamterene, Fluorescein and Rose Bengal sodium for blue, green and red fluorescence, respectively. The fluorescence intensities were measured using Excitation/Emission wavelengths at 405/460nm, 485/535nm and 540/590nm for blue, green and red labels, respectively. This assay includes the red fluorescence data.
Tox21 Assay Protocol Summary: 2,000 HepG2 cells in 5 uL of culture medium (MEM containing 10% FBS) per well were dispensed into black wall/clear bottom 1536-well plates using a Multidrop Combi Dispenser (ThermoFisher Scientific, Waltham, MA). The assay plates were incubated overnight at 37 C to allow cell attachment to the well bottom, followed by the transfer of 23 nL compound or DMSO vehicle by a pintool work station (Kalypsys , San Diego, CA). After the assay plates were incubated for 1 hr at 37 C and 5% CO2, fluorescence intensities in the assay plates were measured by an Envision (PerkinElmer, Shelton, CT) plate reader using three labels for measuring blue, green and red fluorescence at […] 460, 535 and 590 nm respectively.
A general note: Quantitative high-throughput screening tests each substance at several concentrations.
As for `c1ccc(Nc2ccc(Nc3ccccc3)cc2)cc1`, the call was inactive.
Take `O=S(=O)(NS(=O)(=O)C(F)(F)F)C(F)(F)F`: the call was inactive.
Turning to `CO/N=C(/C1=NOCCO1)c1ccccc1Oc1ncnc(Oc2ccccc2Cl)c1F`, the call was inactive.
The same measure for `COCCC#N`: “inactive”; for `[C-]1=CC=CC1.[Cl][Zr+2][Cl].c1cc[cH-]c1`: “inactive”.
Consider `CCCCc1ccccc1`, for which the compound was called inactive.
For the compound `CSC(=O)c1c(C(F)F)nc(C(F)(F)F)c(C(=O)SC)c1CC(C)C`, the compound was classed as inactive.
As to `CC(C)=CCN1CC[C@@]2(C)c3cc(O)ccc3C[C@@H]1[C@@H]2C`, the result was inactive.
Regarding `O=c1[nH]c(Cl)c(Cl)cc1Cl`, the result was inactive.
Regarding `CC(C)C(Br)C(=O)NC(N)=O` (stereo not given), the call was inactive.
Regarding `O=C(Cl)c1ccccc1F`, the outcome was inactive.
Turning to `[Cl-].[Cl-].[Sn+2]`, the compound was called inactive.
`Oc1ccc([C@H]2CNCc3c2ccc(O)c3O)cc1O`: the outcome was inactive.
Take `c1ccc2c(c1)cc1ccc3cccc4ccc2c1c34`: the compound was classed as inactive.
For `BrCC(Br)(Br)Br`, the call was inactive.
The same measure for `O=C(O)[C@H](O)[C@@H](O)C(=O)O`: “inactive”; for `Cc1ccc(C)c2ccccc12`: “inactive”; for `NC1CCC(CC2CCC(N)CC2)CC1` (stereo not given): “inactive”.
The same measure for `ClC(Cl)C(Cl)(Cl)Cl`: “inactive”.
For `O=S1(=O)OCC2C(CO1)C1(Cl)C(Cl)=C(Cl)C2(Cl)C1(Cl)Cl` (stereo not given), the compound was called inactive.
With `ClC1=C(Cl)[C@]2(Cl)[C@H]3[C@H]([C@@H]4C=C[C@H]3C4)[C@@]1(Cl)C2(Cl)Cl`, the compound was classed as inactive.
As to `CN/C(=N\[N+](=O)[O-])NCc1cnc(Cl)s1`, the outcome was inactive.
The same measure for `O=S(=O)(O)F`: “inactive”.
`CCC(OC(C)=O)C(CC(C)NC)(c1ccccc1)c1ccccc1` (stereo not given): the outcome was inactive.
Take `CCCC[N+]1(C)CCCC1` (tested in a mixture with another compound): the compound was classed as inactive.
For `CCCCn1cc[n+](C)c1.[Cl][Fe-]([Cl])([Cl])[Cl]`, the compound was called inactive.
The same measure for `Oc1cccc(Cl)c1Cl`: “inactive”; for `CN1[C@@H]2CC[C@H]1CC(O)C2` (stereo not given in full): “inactive”; for `O=S1OCC2C(CO1)C1(Cl)C(Cl)=C(Cl)C2(Cl)C1(Cl)Cl` (stereo not given): “inactive”.
The same measure for `CSC1=N[C@@](C)(c2ccccc2)C(=O)N1Nc1ccccc1`: “inactive”; for `O=C1C(Cl)=C(Cl)C(=O)C(Cl)=C1Cl`: “inactive”; for `c1ccc2nc(N3CCNCC3)ccc2c1`: “inactive”.
The same measure for `[O]=[Cr](=[O])([OH])[O][Cr](=[O])(=[O])[OH]`: “inactive”.
Take `CCC1COC(Cn2cncn2)(c2ccc(Cl)cc2Cl)O1` (stereo not given): the compound was called inactive.
The same measure for `CC(Cc1ccc(O)cc1)NCC(O)c1cc(O)cc(O)c1` (stereo not given): “inactive”; for `O.O.O.O=C([O-])[C@H]([O-])[C@@H]([O-])C(=O)[O-].O=C([O-])[C@H]([O-])[C@@H]([O-])C(=O)[O-].[K+].[K+].[Sb+3].[Sb+3]`: “inactive”; for `CCCCC(CC)COC(=O)c1ccccc1C(=O)OCC(CC)CCCC` (stereo not given): “inactive”.
On to `CN1CCc2cc(Cl)c(O)cc2[C@H]2c3ccccc3CC[C@@H]21`, for which the call was inactive.
The same measure for `O=[N+]([O-])c1cc(C(F)(F)F)c(Cl)c([N+](=O)[O-])c1Nc1ncc(C(F)(F)F)cc1Cl`: “inactive”; for `CC(C)[C@@H](Nc1ccc(C(F)(F)F)cc1Cl)C(=O)OC(C#N)c1cccc(Oc2ccccc2)c1` (stereo not given in full): “inactive”.
